# Sampled rows, rich in hits. Any-hit rate of the full collection: about 2.4%.
# WRN inhibitor: qHTS for Inhibitors of WRN Helicase; Bifunctional 3'-5' exonuclease/ATP-dependent helicase WRN (Homo sapiens), Q14191; WRN helicase unwinding, fluorescent forked duplex, kinetic; Potency, µM (top dose mostly 114 µM), for inactives: at the highest dose activity change, negative = inhibition, most hits filed as inhibitors; 0.46% of 360,000 active; further: on the % scale 0 is the no-effect control and ±100 the full control effect; nearly all actives have a fitted effect of over 55% in size
#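 Screening of the MLSMR collection measured strand separation of a quenched forked DNA duplex (100 nM) by 20 nM WRN with 2 mM ATP, all final. Compounds were preincubated with enzyme 15 min at room temperature.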
# Pol kappa inh-1: qHTS for Inhibitors of Polymerase Kappa; DNA polymerase kappa (Homo sapiens), Q9UBT6; purified Pol kappa, fluorescent DNA synthesis assay, 10 min; Potency, µM (highest dose often 107 µM), without a hit: at the top dose activity, negative = inhibition, actives largely listed as inhibitors; 0.53% of 400,000 active; AID 588579, 2011; further: on the % scale 0 is the no-effect control and ±100 the full control effect
#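 10 nM Pol kappa was preincubated with compounds for 15 min at room temperature. Reaction started with 50 nM (final) substrate. Fluorescence read kinetically at 0 and 10 min.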
# FEN1 inhibitor: qHTS Assay for the Inhibitors of Human Flap endonuclease 1 (FEN1) | P39748 | Recombinant FEN1 flap cleavage, fluorescence, 15 min | Potency, µM (highest dose often 114 µM), inactives show top-dose activity change, negative = inhibition, most hits filed as inhibitors | 0.35% of 390,000 active | AID 588795, 2011; further: on the % scale 0 is the no-effect control and ±100 the full control effect; nearly all actives have a fitted effect of over 65% in size
#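 Quantitative HTS format: each compound was titrated, incubated with 10 nM nuclease for 15 min at room temperature, then challenged with flap substrate at 50 nM final. Signal change over 15 min gave concentration–effect curves.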
# Pol beta inh: qHTS Assay for Inhibitors of DNA Polymerase Beta. 1.3% of 340,000 active. Potency, µM (top dose mostly 114 µM), without a hit: top-dose activity change, negative = inhibition, usual class: inhibitors. Pol beta primer extension/strand displacement, fluorescence kinetic. P06746; further: on the % scale 0 is the no-effect control and ±100 the full control effect
#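 Values derive from four-parameter Hill fits of normalized kinetic data: reads at 0 and 10 min following addition of 50 nM substrate to 10 nM Pol beta preincubated 15 min with compound.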
# POLI inh: qHTS for Inhibitors of Polymerase Iota | Pol iota fluorescent replication assay, 10 min | Potency, µM (titrated, usually from 115 µM), without a hit: at the top dose activity, negative = inhibition, usual class: inhibitors | 1% of 390,000 active | AID 588590, 2011
# Target sequence (Q9UNA4 whole entry, looked up): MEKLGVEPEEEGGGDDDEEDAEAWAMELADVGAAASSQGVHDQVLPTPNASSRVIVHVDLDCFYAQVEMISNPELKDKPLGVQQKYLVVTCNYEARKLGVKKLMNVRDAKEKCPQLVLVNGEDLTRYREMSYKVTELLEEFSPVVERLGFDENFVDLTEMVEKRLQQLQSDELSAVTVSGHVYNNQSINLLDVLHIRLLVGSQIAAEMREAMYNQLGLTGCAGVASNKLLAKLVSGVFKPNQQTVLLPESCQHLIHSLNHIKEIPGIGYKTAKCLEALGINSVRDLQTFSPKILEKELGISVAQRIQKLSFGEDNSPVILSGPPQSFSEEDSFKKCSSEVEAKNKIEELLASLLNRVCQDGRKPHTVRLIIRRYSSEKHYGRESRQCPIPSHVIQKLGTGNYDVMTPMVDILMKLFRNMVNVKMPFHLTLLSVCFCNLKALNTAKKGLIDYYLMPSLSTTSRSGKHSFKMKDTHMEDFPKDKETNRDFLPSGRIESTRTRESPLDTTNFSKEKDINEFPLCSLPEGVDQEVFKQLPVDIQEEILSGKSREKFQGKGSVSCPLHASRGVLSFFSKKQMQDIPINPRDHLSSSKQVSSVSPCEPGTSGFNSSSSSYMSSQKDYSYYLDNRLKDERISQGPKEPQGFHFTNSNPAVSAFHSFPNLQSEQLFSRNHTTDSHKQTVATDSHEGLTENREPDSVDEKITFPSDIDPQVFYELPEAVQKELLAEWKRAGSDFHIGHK
#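 Pol iota at 10 nM preincubated 15 min with compounds at room temperature; reaction started with fluorescent substrate, 50 nM final. Fluorescence read kinetically at 0 and 10 min; buffer-only wells as negative control.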
# Pol eta inh-1: qHTS for Inhibitors of Polymerase Eta. DNA polymerase eta (Homo sapiens), Q9Y253. recombinant Pol eta, fluorescent DNA replication assay. Potency, µM (series often up to 114 µM), without a hit: at the highest dose activity change, negative = inhibition, usual class: inhibitors. 1.2% of 390,000 active. AID 588591, 2011; further: on the % scale 0 is the no-effect control and ±100 the full control effect
#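 Pol eta at 10 nM preincubated with compounds 15 min at room temperature; reaction started with fluorescent substrate (50 nM final) and read kinetically at 0 and 10 min.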
# Pol iota confirm: qHTS for Inhibitors of Polymerase Iota: Confirmatory Assay for Cherry-picked Compounds; shares compounds with Pol kappa inh-1; Pol iota primer extension, TAMRA/BHQ fluorescence; Potency, µM, usual class: inhibitors; 77% of 1,500 active
# Pol kappa inh-2: qHTS for Inhibitors of Polymerase Kappa: Confirmatory Assay for Cherry-picked Compounds. shares compounds with Pol eta inh-1. purified Pol-kappa, fluorescent strand-displacement substrate. Potency, µM, usual class: inhibitors. 76% of 920 active. AID 720501, 2013
# Pol eta inh-2: qHTS for Inhibitors of Polymerase Eta: Confirmatory Assay for Cherry-picked Compounds; Potency, µM, actives largely listed as inhibitors; Pol eta primer extension, TAMRA/BHQ fluorescence, 10 min; 64% of 2,600 active; AID 720502, 2013; shares compounds with Pol eta inh-1
# Starred values were filed as active, the others as inactive; ? = inconclusive; / = no result given; [ ] = remark or other dose. The call rests on the fitted dose curve; in most records, active means well fitted curve in the direction sought with a large enough effect; inconclusive means small, poorly fitted or top-dose-only effect, or another doubt; inactive means no such curve, though single readings can be large; an effect the other way counts as inactive or inconclusive. Potency means the concentration at half of the fitted maximal effect.
SMILES,WRN inhibitor,Pol kappa inh-1,FEN1 inhibitor,Pol beta inh,POLI inh,Pol eta inh-1,Pol iota confirm,Pol eta inh-2,others
O=[N+]([O-])c1ccc(/C=C2\C=Cc3ccccc32)cc1,/,3.4%,7.3%,/,-0.6%,/,/,/,
CCCCn1c(=O)c2c(O)cc(=O)oc2c2ccccc21,-7.9%,-4.9%,-19.1%,?,8.3%,?,/,/,
O=C(CSc1ncnc2ccccc12)c1ccco1,-2.5%,-3.8%,-0.1%,-5.7%,111.2%,13.7%,/,/,
O=C(O)C1Oc2ccccc2C1c1ccccc1 (stereo unspecified),0.2%,-2.1%,-13.1%,/,13.1%,-6.2%,/,/,
N#C/C(=C1/SCC(c2ccccc2Cl)S1)n1ccnc1 (stereo unspecified),/,-2.7%[60.1 µM],/,/,/,/,/,/,
CCOC(=O)c1c(O)c2c([nH]c1=O)CCCC2,7.8%,-9.2%,-2.6%,13.8%,-12.5%,-5.9%,/,/,
O=S(=O)(Nc1cccc2cccnc12)c1cccs1,/,-10.5%,-13.6%,/,29.0%,/,/,/,
O=C(O)c1cc(-c2ccc(/C=C3\NC(=O)N(c4ccccc4)C3=O)o2)ccc1Cl,?,44.7µM*,?,22.4µM*,?,3.98µM*,33.6*,15.1*,
C/C=C(/C)C(=O)Nc1cccc(C2=NOC3(C2)C[C@H](C(N)=O)N(C(=O)Cc2ccc([N+](=O)[O-])cc2)C3)c1 (stereo partly specified),4.6%,0.6%,11.0%,-0.5%,-3.9%,-21.4%,/,/,
CN(C)c1ccc(/C=C2\SC(=S)N(Nc3ncc(C(F)(F)F)cc3Cl)C2=O)cc1,50.1µM*,17.8µM*,?,-1.0%,11.2µM*,44.7µM*,21.2*,19*,
Cc1ccc(NC(=O)CN2C(=O)N/C(=C/c3cc(C)n(-c4ccc(C(=O)O)cc4)c3C)C2=O)cc1,-7.4%[11.6 µM],?,-10.2%,50.1µM*,35.5µM*,22.4µM*,42.3*,26.9*,Pol kappa inh-2=23.8*
COc1cc(/C=C2/SC(=S)N(C)C2=O)ccc1OC(=O)c1ccco1,-22.9%,-7.9%,-1.8%,32.2%,-16.3%,-10.9%,/,/,
O=C(O)Cc1ccc(NC(=O)c2ccc3c(c2)C(=O)N(Cc2ccco2)C3=O)cc1,39.8µM*,?,-26.3%,-7.4%,11.2µM*,3.98µM*,59.7*,23.9*,
Cc1cc(C)n(CCc2nc(-c3ccco3)cs2)n1,?,70.8µM*,-27.7%,31.6µM*,14.1µM*,79.4µM*,75.2*,84.9*,
O=c1c(-c2c(O)cc(O)c3c(=O)cc(-c4ccc(O)cc4)oc23)c(-c2ccc(O)cc2)oc2cc(O)cc(O)c12,56.2µM*,35.5µM*,50.1µM*,3.16µM*,7.94µM*,3.55µM*,42.3*,42.6*,
COc1cccc(/C=N/N2C(=O)CSC2=S)c1O,?,?,-25.0%,?,?,-9.1%,/,?,
Cn1c(SCC(=O)N/N=C/C=C\c2ccco2)nc2ccccc21,?,28.2µM*,?,44.7µM*,12.6µM*,22.4µM*,?,67.5*,Pol kappa inh-2=67*

# From PubChem
